Source: PubChem
Not all results are given here.
aSyn UTR act: Activators working through SNCA 5'UTR binding (MLPCN); alpha-synuclein 5'UTR reporter, activators screen; activity score, % (tested at 7.5 µM), hits read low; 7.1% of 300,000 active; in the data active means activity score below about -60%
An asterisk follows results filed as active.

What do the screens show for `COc1ccc2c(c1)Cc1sc(NC(=O)c3ccccc3)nc1-2`?
aSyn UTR act: -223.4*

How did COc1ccc(-c2cc3ccc(OCC(N)=O)cc3oc2=O)cc1OC do in these assays?
aSyn UTR act: -65.1*

Results for COc1ccc(NC(=O)c2ccccc2O)c(OC)c1 ?
aSyn UTR act: -204.8*

How did COc1cccc(NC(=O)c2ccc3c(c2)N(C)CCS3)c1 do in these assays?
aSyn UTR act: -116.9*

How did O=C(c1cc(COc2cccc(C(F)(F)F)c2)on1)N1C[C@H]2CC[C@H]1C2 do in these assays?
aSyn UTR act: -116.9*

Results for O=C(NCc1ccco1)C(=O)NCc1ccccc1Cl ?
aSyn UTR act: -70.6*

Results for O=C(Nc1cc(N2CCCCC2)ncn1)c1ccc(F)cc1 ?
aSyn UTR act: -86.3*

What do the screens show for `CCOC(=O)c1ccc(NCCOC)c([N+](=O)[O-])c1`?
aSyn UTR act: -90.9*

How did CC(C)(C)c1ccc(C(=O)Nc2ccc(CC(=O)O)cc2)o1 do in these assays?
aSyn UTR act: 110.7

What do the screens show for `CCCn1nc(NC(=O)COC)c2cc3cc(C)ccc3nc21`?
aSyn UTR act: -96.3*

How did COc1ccc2c(c1)S/C(=C\C(=O)c1ccncc1)N2C do in these assays?
aSyn UTR act: -165.2*

How did COc1ccc(/C=C\C(=O)Oc2cccc(/C=N/NC(=O)Cc3ccc(OC)c(OC)c3)c2)cc1 do in these assays?
aSyn UTR act: -86.6*

What do the screens show for `CC(=C/c1ccccc1)/C=N/n1cnnc1`?
aSyn UTR act: 55.9

Results for COc1ccc2cc1Oc1ccc(cc1)C[C@H]1c3c(cc4c(c3Oc3cc5c(cc3OC)CCN(C)[C@@H]5C2)OCO4)CCN1C ?
aSyn UTR act: 109.2

How did O=C(Nc1ccccc1-c1ccccc1)C12CC3CC(CC(C3)C1)C2 do in these assays?
aSyn UTR act: -78.3*

How did CCn1c2ccccc2c2cc(NC(=O)c3cc(OC)cc(OC)c3)ccc21 do in these assays?
aSyn UTR act: 100.7

What do the screens show for `O=C(/C=C/c1ccco1)Nc1cccc(NC(=O)/C=C/c2ccco2)n1`?
aSyn UTR act: -192.9*

How did O=C(O)Cc1sc(Nc2ccc(F)cc2)nc1-c1cccs1 do in these assays?
aSyn UTR act: -132.4*

What do the screens show for `CC(=O)Nc1ccccc1NC(=O)C/C(C)=N/NC(=O)c1ccccn1`?
aSyn UTR act: -113.5*

How did COC(=O)c1cccc(NC(=O)Nc2ccc(Cl)c(Cl)c2)c1 do in these assays?
aSyn UTR act: -134.1*

What do the screens show for `Cc1ccc2oc(=O)c(/C=C(\O)c3cccs3)nc2c1`?
aSyn UTR act: -148.0*

How did O=C(Nc1ccc(C(=O)Oc2ccccc2)c(O)c1)c1ccccc1 do in these assays?
aSyn UTR act: -66.2*

What do the screens show for `O=C(c1noc2c1CCc1ccccc1-2)N1CCOCC1`?
aSyn UTR act: -71.9*

What do the screens show for `CN(C)C=NC(=O)c1cc(C(=O)c2ccc(C(C)(C)C)cc2)c[nH]1`?
aSyn UTR act: -86.8*

What do the screens show for `Cc1cc(C)n(CCN(C)C(=O)CCc2nnc(CCC3CCCCC3)o2)n1`?
aSyn UTR act: -144.9*

How did Cc1cccc(CCNc2nc3ccc(C)cc3n3cnnc23)c1 do in these assays?
aSyn UTR act: -155.7*

Results for CC1Cc2cc(/C=C3/SC(=S)NC3=O)ccc2O1 (stereo not drawn) ?
aSyn UTR act: -106.0*

Results for COc1ccc(NC(=O)CSc2n[nH]c(N)n2)cc1OC ?
aSyn UTR act: -92.3*

Results for O=C(Nc1cc(C(F)(F)F)ccc1Cl)C(Sc1nnc(-c2cccs2)o1)c1ccccc1 (stereo not drawn) ?
aSyn UTR act: -108.5*

How did COc1cc(C)ccc1OCc1cc(C(=O)N2CCC(c3ccc(F)cc3)C2)no1 (stereo not drawn) do in these assays?
aSyn UTR act: -175.5*

How did C=CCc1ccc(OCCOc2cccc3ccc(C)nc23)c(OC)c1 do in these assays?
aSyn UTR act: -69.3*

How did O=Cc1cc2cc3c(cc2nc1Cl)OCCO3 do in these assays?
aSyn UTR act: -61.5*

What do the screens show for `COc1cc(/C=N/NS(=O)(=O)c2ccc(C)cc2)ccc1OCc1ccc(C(=O)O)cc1`?
aSyn UTR act: 84.2

Results for COc1ccc2nc(SCC(=O)/C(C#N)=C(\C)N)[nH]c2c1 ?
aSyn UTR act: -76.0*

Results for CCCCN(CC)C(=O)c1cc2cc3ccc(Cl)cc3nc2o1 ?
aSyn UTR act: -87.4*

What do the screens show for `CCC(C)Nc1nc(N)c([N+](=O)[O-])c(Nc2ccccc2OC)n1` (stereo not drawn)?
aSyn UTR act: 60.0

How did COc1cccc(-c2nnc(-c3ccc(C(F)(F)F)cc3)o2)c1OC do in these assays?
aSyn UTR act: -125.2*

What do the screens show for `O=C(CCc1ccccc1)Nc1ccc2c(c1)OCO2`?
aSyn UTR act: -122.8*

What do the screens show for `COc1cccc([C@@H]2Oc3ccc(OC)cc3C(=O)[C@H]2OC(=O)NCc2ccc3c(c2)OCO3)c1`?
aSyn UTR act: -136.9*

Results for O=C(Nc1ncccc1O)c1ccc2c(c1)OCCO2 ?
aSyn UTR act: -222.2*

How did Cc1c(NC(=O)c2ccccc2N)cccc1C(=O)O do in these assays?
aSyn UTR act: -155.3*

How did Cn1ncc(Br)c1C(=O)Nc1ccc(Br)cn1 do in these assays?
aSyn UTR act: -89.5*

What do the screens show for `COc1cc2ccccc2cc1C(=O)NC(=S)Nc1cccc(C(=O)O)c1`?
aSyn UTR act: -91.4*

How did CCOc1ccc(NC(=O)Nc2cc(C)ccc2F)cc1 do in these assays?
aSyn UTR act: -199.1*

What do the screens show for `CN1C(=O)CSc2ccc(NC(=O)Nc3ccccn3)cc21`?
aSyn UTR act: -115.6*

How did CNC(C)C#Cc1ccc2c(=O)c3ccccc3oc2c1 (stereo not drawn) do in these assays?
aSyn UTR act: -244.5*

What do the screens show for `C=CCC(CC(O)COCCC)C(=O)NNC(=S)Nc1ccccc1` (stereo not drawn)?
aSyn UTR act: -113.1*

How did COc1ccc(NC(=O)CSc2ccccc2)c(OC)c1 do in these assays?
aSyn UTR act: -100.5*

What do the screens show for `COc1ccccc1NC(=O)C/C(C)=N/NC(=O)c1ccccn1`?
aSyn UTR act: -102.7*

How did O=C(NCc1ccccc1)c1noc2c1CCCCC2 do in these assays?
aSyn UTR act: -133.0*

What do the screens show for `CNc1oc(-c2cccc3ccccc23)nc1C#N`?
aSyn UTR act: -104.8*

Results for COC(=O)Nc1nnc(-c2ccccc2Cl)s1 ?
aSyn UTR act: -94.2*

What do the screens show for `CCCc1ccc2oc(C(=O)N(C)Cc3nccs3)c(C)c2c1`?
aSyn UTR act: -148.8*

Results for O=C(CCCC(=O)c1ccc(O)cc1)c1ccc(O)cc1 ?
aSyn UTR act: -70.8*

How did COc1cccc(C(=O)NNC(=O)c2ccccc2)c1 do in these assays?
aSyn UTR act: -112.7*

Results for CC1(C)CCC(=O)N2CC[C@H]3C[C@H](OC(=O)Nc4ccc5c(c4)OCO5)C[C@@H]1[C@H]32 ?
aSyn UTR act: -105.1*

How did CCCCOc1ccc(C(=O)N2CCCCCC2)cc1 do in these assays?
aSyn UTR act: -80.5*

How did CCCSc1ccc2nc(-c3ccccc3)cn2c1 do in these assays?
aSyn UTR act: 110.9

Results for O=C(O)c1ccc(-c2noc(-c3cccc(F)c3)n2)cc1 ?
aSyn UTR act: -96.0*

What do the screens show for `O=C(Cc1cccs1)Nc1nnc(-c2ccccc2)s1`?
aSyn UTR act: -211.3*

Results for CN(C)/C=C/C(=O)c1ccc(-c2ccc(Cl)cc2Cl)o1 ?
aSyn UTR act: -106.2*

Results for COc1ccc(-c2nnc(SCC(=O)N3CCCC3)o2)cc1 ?
aSyn UTR act: -107.3*

How did COc1cc(/C=N/NC(=O)c2cccc([N+](=O)[O-])c2)ccc1OCc1ccccc1 do in these assays?
aSyn UTR act: -135.1*

Results for CNC1=C(N(C(C)=O)c2ccc(Br)cc2)C(=O)c2ccccc2C1=O ?
aSyn UTR act: 110.9

How did COC(=O)CCC(=O)Oc1ccc(OC(=O)CCC(=O)OC)cc1 do in these assays?
aSyn UTR act: -61.5*

How did CCn1nc(NC(=O)C2CCCO2)c2cc3cc(C)ccc3nc21 (stereo not drawn) do in these assays?
aSyn UTR act: -90.4*

Results for N#Cc1ccccc1OCC(=O)NC(=O)NCc1ccco1 ?
aSyn UTR act: -83.3*

Results for O=C(Nc1ccccc1)c1cc2ccccc2o1 ?
aSyn UTR act: -112.1*

How did COc1ccc2c(c1)CCc1sc(NC(=O)c3ccco3)nc1-2 do in these assays?
aSyn UTR act: -114.0*
